# Data taken from the supplement of paper PMC13380429.
# A number with no mark means an inactive call.
# Tested on: Vero E6 infected with SARS-CoV-2
# Experiment: inhibition of SARS-CoV-2 cytopathic effect; higher = more antiviral protection, active = above 15
# Conditions: 48 h
SMILES,inhibition of SARS-CoV-2 cytopathic effect (1 nM) [%],inhibition of SARS-CoV-2 cytopathic effect (8.33 nM) [%],inhibition of SARS-CoV-2 cytopathic effect (100 nM) [%],inhibition of SARS-CoV-2 cytopathic effect (833.33 nM) [%],inhibition of SARS-CoV-2 cytopathic effect (10000 nM)
O=[N+]([O-])c1cccc2c(Br)n[nH]c12 [3-bromo-7-nitroindazole],0.35,2.23,0.07,-3.48,-0.25%
C/C(=C\C(N)C(=O)O)CP(=O)(O)O (stereo not given),-2.33,-2.58,0.17,5.33,-3.57%
C[C@@H]1O[C@@H](O[C@H]2[C@H](Oc3cc(O)c(C(=O)CCc4ccc(O)cc4)c(O)c3)O[C@H](CO)[C@@H](O)[C@@H]2O)[C@H](O)[C@H](O)[C@H]1O [naringin-dihydrochalcone],0.83,0.35,0.27,0.83,1.4%
N=C(N)c1ccc(-c2ccc(-c3ccc(C(=N)N)cc3)o2)cc1 [furamidine],-2.49,0.26,-3.62,0.94,2.72%
CC(C)NCC(O)COc1cccc2ccccc12 (stereo not given) [propranolol],0.19,1.94,-0.637,-0.01,-2.77%
CN(C)c1ccc(-c2nc3c(N4CCN(CC(=O)Nc5nccs5)CC4)c(Cl)cnc3[nH]2)cc1,0.9,-0.82,-1.07,0.5,13.9%
Clc1ccccc1C(c1ccccc1)(c1ccccc1)n1ccnc1 [clotrimazole],-0.06,-0.06,-0.28,0.61,2.73%
COc1ccc2cc1Oc1ccc(cc1)C[C@H]1c3c(cc4c(c3Oc3cc5c(cc3OC)CCN(C)[C@@H]5C2)OCO4)CCN1C [cepharanthine],-0.29,-1.27,-1.35,-2.66,21.3% (active)
CCc1nn(CCO)c(CC)c1Oc1cc(C#N)cc(C#N)c1 [lersivirine],2.25,2.52,2.57,0.87,2.19%
C[C@]12C/C(=C/O)C(=O)C[C@@H]1CC[C@@H]1[C@@H]2CC[C@@]2(C)[C@H]1CC[C@]2(C)O [Oxymetholone],0.88,0.02,1.73,0.45,1.57%
Cc1cc(O)c(C(C)C)cc1Cl [chlorothymol],0.21,0.56,2.72,0.49,-5.16%
Cc1sc(C)c2c1CCC=C2c1c[nH]cn1,-1.05,-1.35,-1.5,-2.81,-2.28%
O=C(CCCCCCCn1cc(-c2cccnc2)nn1)Nc1ccccc1-c1ccccc1,0.38,-1.7,-14.1,-14.7,-12.8%
CNC(=O)[C@@H](Cc1ccccc1)N(C)C(=O)[C@@H](Cc1ccc2ccccc2c1)N(C)C(=O)/C=C/CC(C)(C)N [tabimorelin],0.97,-0.49,-1.39,2.19,0.56%
C/C=C/C=C/C(=O)O [sorbic-acid],1.14,2.26,-1.43,2.41,2.55%
O=C1CC2(CCCC2)CC(=O)N1CCNC[C@H]1COc2ccccc2O1,-0.99,-2.08,-0.87,0.95,-2.14%
"BrC1C(Br)C(Br)C(Br)C(Br)C1Br (stereo not given) [1,2,3,4,5,6-hexabromocyclohexane]",-2.03,-1.15,-1.07,-1.96,9.07%
OC(CCN1CCCCC1)(c1ccccc1)c1ccccc1 [pridinol],3.98,4.59,-0.32,-9.56,0.53%
